This passage reports growth results from PubChem BioAssay (NCI).

The structures appear in SMILES notation. About 83,000 compounds went through this panel and 20% of them were active in at least one assay; those are over-represented in the sample as a whole.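 Step 1: grow cells in 96-well plates. Step 2: add test compound at a single concentration. Step 3: incubate 48 h. Step 4: record percent growth.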 Unmarked numbers belong to inactive results. Active and inactive are the calls of the source. Rule for the calls: active = growth percent below 10; inactive = the rest.

Holding throughout (test): NCI-60 one-dose screen, 48 h (100 = growth as untreated, 0 = no growth, -100 = all killed)
Conditions in all cases: 10 µM unless noted

The subject of experiment [1] is SK-MEL-2 melanoma.
For experiment [2], the system named is EKVX NSCLC.
The subject of experiment [3] is SN12C renal.
Experiment [4] deals with UO-31 renal.
For experiment [5], the system named is TK-10 renal.
In experiment [6] the test system is ACHN renal.
Experiment [7] concerns CAKI-1 renal.
Experiment [8] concerns A498 renal.
In experiment [9] the test system is CCRF-CEM leukemia.
For experiment [10], the system named is MOLT-4 leukemia.

For `OB1OCc2cc(/C=C/c3cccc(C(F)(F)F)c3)ccc21`, the growth is 60.2% in experiment [1]; 26.5% in experiment [2]; 15.2% in experiment [3]; -28.6% (active) in [4]; -19.3% (active) in experiment [5]; -91.6% (active) in [6]. In addition, the growth in experiment [7] was -46% (active); in experiment [8], 6.25% (active); in experiment [9], 7.57% (active); in [10], -3.42% (active).
On to `O=C(NCc1ccc(Cl)cc1Cl)C1CCC(=O)N1c1cccs1` (stereo not given), for which the growth in experiment [1] is 91.2%; in [2], 91.3%; in experiment [3], 97.9%; in experiment [4] it was 83.1%; in experiment [5], 98.8%; in [6] it was 95%. Further, the growth in experiment [7] is 81.6%; in experiment [8] it was 85.2%; in experiment [9], 110%; in [10] it was 98.1%.
Regarding `Cc1cc(C(=O)Nc2ncc(Cc3cccc(C(F)(F)F)c3)s2)c2ccccc2n1`, the growth in [1] is -16% (active); in experiment [2] it was 43.2%; in [3], 47.7%; in experiment [4], 29%; in [5], 49.5%; in experiment [6], 28.1%. Moreover, the growth in experiment [7] was 13.3%; in experiment [8] it was 0.174% (active); in experiment [9], 11.8%; in [10], 14.9%.
Take `N#CSCC1CC(O)(c2ccccc2)CC(c2ccc(F)cc2)O1` (stereo not given): the growth in [1] was -54.6% (active); in experiment [2] it was 34.2%; in experiment [3] it was -61.5% (active); in [4], 33.3%; in experiment [5] it was 59.7%; in experiment [6] it was 9.51% (active). For the same compound, the growth in experiment [7] is -44.9% (active); in experiment [8], 33.3%; in experiment [9], 7.42% (active); in [10], -0.406% (active).
With `N#Cc1ccc(O)c(C2=NCC(c3cccc(Oc4ccccc4)c3)O2)c1` (stereo not given), the growth in experiment [1] was 7.46% (active); in [2] it was 24%; in experiment [3], 33.3%; in [4] it was -6.42% (active); in experiment [5] it was 3.38% (active); in experiment [6], 17.5%. Also, the growth was 6.87% (active) in experiment [7], 50.9% in experiment [8], 14.4% in experiment [9] and -0.248% (active) in [10].
Consider `COC(=O)/C=C1/SC(=Nc2cccc(OC)c2)N(CCc2c[nH]c3ccc(O)cc23)C1=O`, for which the growth in experiment [1] is 57.6%; in [2], 66.9%; in [3], 62.3%; in experiment [4], 55.7%; in experiment [5], 117%; in experiment [6], 71.8%. The growth in experiment [7] was 82.2%; in experiment [8], 64.9%; in [9], 4.98% (active); in [10] it was -1.26% (active).
Turning to `CNc1nnc2n(-c3ccccc3)c(=O)c3cnn(-c4ccccc4)c3n12`, the growth in [1] was 82%; in experiment [2] it was 90.4%; in [3], 104%; in [4] it was 81.3%; in experiment [5], 79.9%; in experiment [6], 88.8%. The growth in experiment [7] is 81%; in experiment [8] it was 71.7%; in experiment [9], 85.8%; in [10], 72.2%.
Turning to `Cc1nc2sc(C(=O)Nc3ccc(Br)cc3)c(N)c2cc1C(O)c1ccccc1` (stereo not given), the growth in experiment [1] is 81.5%; in experiment [2], 55.3%; in experiment [3] it was 68%; in [4], 62.1%; in experiment [5], 85.4%; in [6], 72.4%. For the same compound, the growth in [7] was 65%; in [8], 51.9%; in experiment [9] it was 43.4%; in [10], 26.2%.
Take `COCCOc1cc2ncnc(N3CCN(c4cc(S(C)(=O)=O)c(C)cc4Cl)CC3)c2cc1OCCOC`: the growth in experiment [1] was 95.3%; in experiment [2] it was 90.4%; in experiment [3], 87.2%; in experiment [4], 61.8%; in [5] it was 104%; in [6] it was 100%. In addition, the growth in experiment [7] is 101%; in experiment [8] it was 88.2%; in experiment [9], 89.5%; in experiment [10], 79.4%.
For the compound `COc1ccc(/C=C/C(=O)c2ccc(Nc3ccnc4cc(Cl)ccc34)cc2)cc1`, the growth in experiment [1] is 64.1%; in experiment [2] it was 85.8%; in [3], 97.8%; in [4] it was 90%; in experiment [5], 141%; in experiment [6] it was 98.8%. Besides, the growth in experiment [7] was 85.1%; in [8] it was 115%; in experiment [9], -52.1% (active); in experiment [10], 22.9%.
In the case of `COc1ccc(Cc2cnc(NC(=O)c3cc(C)oc3C)s2)cc1`, the growth in experiment [1] was 47.7%; in experiment [2] it was 36.8%; in experiment [3] it was 42.7%; in [4] it was 39.6%; in experiment [5] it was 58%; in [6], 40.3%. Besides, the growth in experiment [7] is 25.3%; in experiment [8] it was 16.5%; in experiment [9], 29.3%; in experiment [10] it was 19.2%.
For `O=C(CN1CCOCC1)Nc1nc(-c2cc3ccccc3oc2=O)cs1`, the growth was 114% in [1]; 99% in [2]; 101% in experiment [3]; 70.6% in [4]; 154% in experiment [5]; 93.1% in experiment [6]. Besides, the growth in experiment [7] is 82.4%; in experiment [8], 102%; in [9], 103%; in experiment [10], 104%.
With `COC1=CC(c2ccc[nH]2)=N/C1=C\c1[nH]c(C)c(CC(=O)OCc2ccccc2)c1CCC(=O)OCc1ccccc1`, the growth in experiment [1] is -61.3% (active); in [2] it was 4% (active); in experiment [3], -15.6% (active); in experiment [4] it was -89.3% (active); in experiment [5] it was -21.5% (active); in experiment [6] it was -30.6% (active). The growth in [7] is -15.9% (active); in experiment [8] it was -54.1% (active); in experiment [9], -0.154% (active); in experiment [10], -10.6% (active).
Take `COc1ccc(Nc2nc(-c3cc(O)c(C)c(C)c3O)cs2)cc1`: the growth is 94.9% in experiment [1]; 89.2% in [2]; 88.4% in experiment [3]; 74.7% in experiment [4]; 114% in experiment [5]; 82.2% in experiment [6]. Also, the growth in experiment [7] was 51.6%; in experiment [8], 101%; in experiment [9], 17.8%; in experiment [10] it was 25.7%.
